Reference: PubChem BioAssay (EPA / NIEHS)
Activity calls are given as the source filed them. The calls were made as follows: active = hit-call score of the fitted dose curve at least 0.9, where 1 is the maximum; inactive = score below 0.9.

Assays:
[1] = read-out: Macrophage colony-stimulating factor (MCSF), CSF1 (gene 1435); assay: BSK_hDFCGF_MCSF: BioMAP Diversity Plus: hDFCGF Assay for Macrophage colony-stimulating factor (MCSF) Biomarker Activity (AID 2283060); conditions: primary human foreskin fibroblasts; actives raise or lower the signal
How it was run: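 M-CSF levels read by ELISA at 24 h post-dosing in human skin fibroblasts. Parallel cultures stained with SRB assessed cytotoxicity at the same time point; response fitted in both directions against the DMSO baseline.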

[2] = BSK_hDFCGF_SRB: Viability Assessment in the BioMAP Diversity Plus: hDFCGF Assay (AID 2283061); conditions: primary human foreskin fibroblasts;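 also: cells exposed to compound for 24 h before the read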
How it was run: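 Viability was read as total protein: after 10% TCA fixation, wells were stained with 0.1% sulforhodamine B and read at 560 nm. Primary human foreskin fibroblasts were dosed for 24 h, with bidirectional fitting versus DMSO.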

[3] = read-out: TIMP metallopeptidase inhibitor 1 (TIMP1), TIMP1 (gene 7076); assay: BSK_hDFCGF_TIMP1: BioMAP Diversity Plus: hDFCGF Assay for TIMP metallopeptidase inhibitor 1 (TIMP1) Biomarker Activity (AID 2283062); conditions: primary human foreskin fibroblasts; actives raise or lower the signal
How it was run: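 TIMP-1 measured by ELISA 24 h after chemical dosing of primary human skin fibroblasts, with gain or loss fitted relative to DMSO. Parallel SRB staining (560 nm) monitored overt cytotoxicity.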

[4] = read-out: Monokine induced gamma interferon (MIG), CXCL9 (gene 4283); assay: BSK_hDFCGF_MIG: BioMAP Diversity Plus: hDFCGF Assay for Monokine induced gamma interferon (MIG) Biomarker Activity (AID 2283063); conditions: primary human foreskin fibroblasts; actives raise or lower the signal
How it was run: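 Human primary foreskin fibroblasts in the hDFCGF system, exposed to test chemical for 24 h; MIG measured by ELISA. Bidirectional curve fitting against DMSO negative control as activity baseline.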

[5] = read-out: Matrix Metallopeptidase 1 (MMP1), MMP1 (gene 4312); assay: BSK_hDFCGF_MMP1: BioMAP Diversity Plus: hDFCGF Assay for Matrix Metallopeptidase 1 (MMP1) Biomarker Activity (AID 2283064); conditions: primary human foreskin fibroblasts; actives raise or lower the signal
How it was run: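 hDFCGF primary fibroblasts (human foreskin); chemical added; 24 h; MMP1 by ELISA; bidirectional fit vs DMSO.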

[6] = read-out: Vascular cell adhesion molecule 1 (VCAM1), VCAM1 (gene 7412); assay: BSK_hDFCGF_VCAM1: BioMAP Diversity Plus: hDFCGF Assay for Vascular cell adhesion molecule 1 (VCAM1) Biomarker Activity (AID 2283065); conditions: primary human foreskin fibroblasts; actives raise or lower the signal;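 as to AC50: VCAM-1 protein level quantified by ELISA after 24 h chemical exposure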
How it was run: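 ELISA readout of VCAM-1 on human dermal fibroblast primary cultures, 24 h after chemical exposure. Gain or loss of signal fitted in both directions against DMSO baseline.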

[7] = read-out: Plasminogen activator inhibitor-1 (PAI1), SERPINE1 (gene 5054); assay: BSK_hDFCGF_PAI1: BioMAP Diversity Plus: hDFCGF Assay for Plasminogen activator inhibitor-1 (PAI1) Biomarker Activity (AID 2283066); conditions: primary human foreskin fibroblasts; actives raise or lower the signal
How it was run: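 Human foreskin fibroblast primary cells, 24 h chemical exposure; PAI-1 measured by ELISA. Bidirectional fitting relative to DMSO; parallel cultures stained with SRB for total protein to flag overt cytotoxicity.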

[8] = read-out: Intercellular Adhesion Molecule 1 (ICAM1), ICAM1 (gene 3383); assay: BSK_KF3CT_ICAM1: BioMAP Diversity Plus: KF3CT Assay for Intercellular Adhesion Molecule 1 (ICAM1) Biomarker Activity (AID 2283067); conditions: primary human keratinocytes with fibroblasts; actives raise or lower the signal
How it was run: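 Cell-surface ICAM-1 was measured by ELISA 24 h after dosing primary human skin keratinocytes co-cultured with fibroblasts. Parallel SRB staining tracked overt cytotoxicity. Gain or loss of signal was fitted relative to DMSO.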

[9] = read-out: Interferon-gamma inducible Protein 10 (IP10), CXCL10 (gene 3627); assay: BSK_KF3CT_IP10: BioMAP Diversity Plus: KF3CT Assay for Interferon-gamma inducible Protein 10 (IP10) Biomarker Activity (AID 2283068); conditions: primary human keratinocytes with fibroblasts; actives raise or lower the signal
How it was run: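 Signal is secreted/surface IP-10 by ELISA in a human primary skin co-culture of keratinocytes and foreskin fibroblasts, taken 24 h post-dosing; DMSO served as negative control.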

[10] = BSK_KF3CT_SRB: Viability Assessment in the BioMAP Diversity Plus: KF3CT Assay (AID 2283069); conditions: primary human keratinocytes with fibroblasts;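 also: total protein by sulforhodamine B staining as a cytotoxicity measure; read 24 h after compound addition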
How it was run: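 Keratinocytes co-cultured with foreskin fibroblasts (human primary); chemical added, 24 h; fix 10% TCA, stain 0.1% SRB, A560. Bidirectional fit vs DMSO.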

[11] = read-out: Interleukin-1 alpha (IL1a), IL1A (gene 3552); assay: BSK_KF3CT_IL1a: BioMAP Diversity Plus: KF3CT Assay for Interleukin-1 alpha (IL1a) Biomarker Activity (AID 2283070); conditions: primary human keratinocytes with fibroblasts; actives raise or lower the signal
How it was run: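 Chemicals were dosed onto co-cultured human keratinocytes and foreskin fibroblasts, IL-1a was quantified by ELISA at 24 h, and activity was fitted in both directions relative to DMSO controls.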

[12] = read-out: TIMP metallopeptidase inhibitor 2 (TIMP2), TIMP2 (gene 7077); assay: BSK_KF3CT_TIMP2: BioMAP Diversity Plus: KF3CT Assay for TIMP metallopeptidase inhibitor 2 (TIMP2) Biomarker Activity (AID 2283071); conditions: primary human keratinocytes with fibroblasts; actives raise or lower the signal
How it was run: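 Co-culture of human primary keratinocytes and foreskin fibroblasts, measured 24 h after chemical dosing. TIMP-2 quantified by ELISA and fitted in both directions relative to DMSO. Cytotoxicity checked in parallel cultures by SRB total-protein staining.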

[13] = read-out: Transforming growth factor beta 1 (TGFb1), TGFB1 (gene 7040); assay: BSK_KF3CT_TGFb1: BioMAP Diversity Plus: KF3CT Assay for Transforming growth factor beta 1 (TGFb1) Biomarker Activity (AID 2283072); conditions: primary human keratinocytes with fibroblasts; actives raise or lower the signal
How it was run: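 Human keratinocyte/foreskin fibroblast co-culture; TGF-b1 measured by ELISA 24 h after dosing, fitted bidirectionally versus DMSO. Cytotoxicity checked in parallel cultures by total protein (SRB staining, 560 nm).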

[14] = read-out: Matrix Metallopeptidase 9 (MMP9), MMP9 (gene 4318); assay: BSK_KF3CT_MMP9: BioMAP Diversity Plus: KF3CT Assay for Matrix Metallopeptidase 9 (MMP9) Biomarker Activity (AID 2283074); conditions: primary human keratinocytes with fibroblasts; actives raise or lower the signal;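 as to AC50: MMP9 protein level quantified by ELISA in the co-culture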
How it was run: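 Human keratinocyte/foreskin fibroblast co-culture; compound added; 24 h; MMP-9 by ELISA; bidirectional fit vs DMSO baseline.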

[15] = read-out: urokinase plasminogen activator (uPA), PLAU (gene 5328); assay: BSK_KF3CT_uPA: BioMAP Diversity Plus: KF3CT Assay for urokinase plasminogen activator (uPA) Biomarker Activity (AID 2283075); conditions: primary human keratinocytes with fibroblasts; actives raise or lower the signal
How it was run: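 ELISA readout of uPA, analyzed for signal gain or loss relative to DMSO, from a human primary keratinocyte–foreskin fibroblast co-culture measured 24 h after chemical treatment.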

CD40, CD40 (gene 958) = assay: BSK_LPS_CD40: BioMAP Diversity Plus: LPS Assay for CD40 Biomarker Activity (AID 2283076); conditions: primary human HUVEC with PBMC; actives raise or lower the signal
How it was run: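 In the LPS system of human endothelial cells with peripheral blood mononuclear cells, CD40 levels were read by ELISA 24 h post-treatment. Signal changes in either direction were fitted against the DMSO baseline, with parallel SRB protein staining.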

[16] = read-out: E-selectin (Homo sapiens) (UniProt P16581); assay: BSK_LPS_Eselectin: BioMAP Diversity Plus: LPS Assay for Eselectin Biomarker Activity (AID 2283077); conditions: primary human HUVEC with PBMC; actives raise or lower the signal
How it was run: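 E-selectin ELISA on LPS-stimulated endothelial cell/PBMC co-cultures, read 24 h post-treatment; gains and losses fitted against DMSO. Parallel SRB staining (0.1% SRB after 10% TCA fixation, 560 nm) flags overt cytotoxicity.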

[17] = read-out: Interleukin-8 (IL8), CXCL8 (gene 3576); assay: BSK_LPS_IL8: BioMAP Diversity Plus: LPS Assay for Interleukin-8 (IL8) Biomarker Activity (AID 2283078); conditions: primary human HUVEC with PBMC; actives raise or lower the signal
How it was run: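 ELISA read-out of IL-8 after 24 h chemical treatment of LPS-activated endothelial/PBMC human primary co-cultures. Changes either up or down relative to DMSO; overt cytotoxicity checked by sulforhodamine B staining in parallel wells.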

[18] = BSK_LPS_SRB: Viability Assessment in the BioMAP Diversity Plus: LPS Assay (AID 2283079); conditions: primary human HUVEC with PBMC;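 also: total protein by sulforhodamine B absorbance as a cytotoxicity measure; measured one day after compound addition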
How it was run: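 SRB viability endpoint: cells fixed with 10% TCA, stained with 0.1% SRB, read at 560 nm, 24 h post-dose. HUVEC/PBMC co-culture; signal change in either direction scored relative to DMSO.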

[19] = read-out: C-C motif chemokine 2 (Homo sapiens) (UniProt P13500); assay: BSK_KF3CT_MCP1: BioMAP Diversity Plus: KF3CT Assay for Monocyte Chemoattractant Protein 1 (MCP1/CCL2) Biomarker Activity (AID 2283073); conditions: primary human keratinocytes with fibroblasts; actives raise or lower the signal
How it was run: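 ELISA read-out of MCP-1, 24 h post-dose, in primary human skin keratinocytes co-cultured with fibroblasts. Parallel SRB staining monitors cytotoxicity; changes fitted both directions relative to DMSO.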

Measured: AC50

Chain of E-selectin (Homo sapiens) (P16581 whole entry, looked up): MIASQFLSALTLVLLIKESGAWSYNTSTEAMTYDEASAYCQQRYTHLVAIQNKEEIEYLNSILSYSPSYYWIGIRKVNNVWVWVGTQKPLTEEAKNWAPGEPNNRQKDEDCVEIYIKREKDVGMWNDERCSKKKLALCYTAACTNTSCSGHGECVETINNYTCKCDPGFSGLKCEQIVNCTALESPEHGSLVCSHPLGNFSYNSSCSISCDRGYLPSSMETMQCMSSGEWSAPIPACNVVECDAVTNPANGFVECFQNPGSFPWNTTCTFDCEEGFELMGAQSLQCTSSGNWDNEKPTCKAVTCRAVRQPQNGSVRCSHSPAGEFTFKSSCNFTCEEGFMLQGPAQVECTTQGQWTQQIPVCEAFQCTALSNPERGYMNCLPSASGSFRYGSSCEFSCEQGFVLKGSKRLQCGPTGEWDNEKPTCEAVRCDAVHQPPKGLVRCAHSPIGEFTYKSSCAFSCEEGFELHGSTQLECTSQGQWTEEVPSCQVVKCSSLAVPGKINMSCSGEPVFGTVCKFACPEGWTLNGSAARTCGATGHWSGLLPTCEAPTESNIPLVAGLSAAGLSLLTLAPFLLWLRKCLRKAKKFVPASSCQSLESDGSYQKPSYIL

CCOc1nc(C(Cl)(Cl)Cl)ns1
not listed: [19]
inactive: all other assays above

COP(=S)(OC)Oc1ccc([N+](=O)[O-])c(C)c1
active: [1] 13.2 µM | [6] 9.37 µM | [14] 15.1 µM | [18] 10.6 µM
not listed: [17]
inactive: all other assays above

CC1(C)CON(Cc2ccccc2Cl)C1=O
active: [5] 20 µM
not listed: [3]
inactive: all other assays above

C=C(C)CN(CC)c1c([N+](=O)[O-])cc(C(F)(F)F)cc1[N+](=O)[O-]
active: [5] 3.92 µM | [9] 14.9 µM | CD40, CD40 (gene 958) 20 µM
not listed: [17]
inactive: all other assays above

COCC(=O)N(c1c(C)cccc1C)C(C)C(=O)OC (centres undefined)
not listed: [17]
inactive: all other assays above

CCNP(=S)(OC)O/C(C)=C/C(=O)OC(C)C (centres undefined)
active: [9] 0.148 µM | [19] 0.733 µM
not listed: [17]
inactive: all other assays above
